From the supplement of paper PMC3484114
± gives the standard deviation.

system: OVCAR-3-derived ovarian cancer stem-like cells (spheroids); experiment: cell growth relative to untreated control; higher = more growth (less inhibition); details: 2.29 µM; 96 h
Method in brief: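 After trypsin dissociation, OVCAR-3 spheroid-derived stem-like cells were placed in ultra-low attachment 96-well plates at 50,000 cells/mL in stem cell medium and preincubated for 24 h. Treatment at 2.29 uM followed for 96 h at 37°C, 5% CO2, with 4 replicate wells per compound. A 4 h TOX8 resazurin fluorescence read (ex 560/em 590 nm) gave viability, from which percent growth relative to untreated wells was derived after blank subtraction and Grubbs outlier removal.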

Going from `CN(C)/N=N/c1nc[nH]c1C(N)=O` to `CC(CN(C)C)C(=O)c1ccccc1C(=O)O` (centres undefined), the cell growth falls from 164 ± 14% to 92.7 ± 31%.

`O=C(CC1(O)C(=O)Nc2c(Cl)cc(Cl)cc21)c1ccc([N+](=O)[O-])cc1` (centres undefined) and `O=C(CC1(O)C(=O)Nc2c(Cl)cc(Cl)cc21)c1cccc([N+](=O)[O-])c1` (centres undefined) are within error of each other in cell growth: 101 ± 29% for the first, 88.1 ± 30% for the second.

`O=C(c1ccccc1)C1OC12C(=O)Nc1c(Cl)cc(Cl)cc12` (centres undefined) and `Cc1nc(-c2cccnc2)sc1C(=O)/C=C/c1ccc(Cl)cc1Cl` are within error of each other in cell growth: 94.6 ± 19% for the first, 114 ± 34% for the second.

`N#CCCN(c1ccc(C=O)cc1)S(=O)(=O)c1ccccc1` and `CCOC(=O)c1ccc(N=Cc2ccc(N(CCC#N)CCC#N)cc2)cc1` are within error of each other in cell growth: 116 ± 22% for the first, 101 ± 20% for the second.

`CCCCCCCC/C=C\CCCCCCCC(=O)O` and `CCCCOc1ccc(NC(N)=Nc2ccc(Cl)cc2)cc1` are the same in cell growth: 124 ± 36% for the first, 124 ± 20% for the second.

`Cc1ccccc1OCC(COC(=O)Nc1ccccc1)OC(=O)Nc1ccccc1` (centres undefined) and `COc1ccccc1Cc1nc(-c2ccccc2)nn(C2OC(COC(C)=O)C(OC(C)=O)C(OC(C)=O)C2OC(C)=O)c1=S` (centres undefined) are within error of each other in cell growth: 111 ± 16% for the first, 97.5 ± 16% for the second.

`CCOC(=O)C1=C(C)NC(=S)NC1c1ccccc1` (centres undefined) and `COC1CN(C)C(=Nc2cccc3ccccc23)S1` (centres undefined) are within error of each other in cell growth: 103 ± 12% for the first, 130 ± 21% for the second.

`Cc1[nH]c(=O)[nH]c(=O)c1/C=C/C(=O)NC(CO)CC(C)C` (centres undefined) and `Cc1ccccc1NC(=O)/C=N/O` are within error of each other in cell growth: 94.2 ± 22% for the first, 81 ± 7.2% for the second.

Compared with `C[C@]12CC[C@@H]3c4ccccc4CC[C@H]3[C@@H]1CC[C@@H]2O`, `OCC1OC(n2cnc3c(SCc4ccccc4)ncnc32)C(O)C1O` (centres undefined) is lower in cell growth: 229 ± 23% for the first, 118 ± 33% for the second.

`O=c1[nH]c(=O)n(C2CCCO2)cc1F` (centres undefined) showed a cell growth of 24.9 ± 6.8%.
